# From PubChem BioAssay (Tox21)
# Several values for one entry are separate records, joined by “and”; a condition that tells them apart may be missing. Equal values may be shown once. Inconclusive results are not listed. Some compounds were tested as several samples or in several runs, with calls that do not always agree. Activity calls are given as the source filed them. Calls follow the shape of the dose curve; as a rule, active = well fitted activation curve with a large enough effect in the repeat runs; inconclusive = weak or mixed curves; inactive = flat fitted curve, though single readings scatter.
# Test: A CellTox Green Cytotoxicity Assay to monitor cytotoxicity in HepG2 cells - 40 hour (AID 1224879); also: nearly all actives have a fitted effect of over 40% in size
# Details: CellTox Green fluorescence; series mostly up to 76.8 µM; cytotoxicity increase: at the top concentration
# How it was run: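 Cytotoxicity was tracked as dead-cell DNA fluorescence in HepG2 cells treated with test compounds at 37 C; each time-point value comes from one kinetic series spanning 0, 8, 16, 24, 32 and 40 h.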
# % is scaled to controls: 0 for no effect and ±100 for the full control effect; potency is read from the fitted curve at half-maximal effect.
SMILES,cytotoxicity increase,Potency
CCCC[N+](=O)[O-],1.86% (inactive),
BrCC1CO1 (centres undefined),-18.8% (inactive),
CCC1(c2ccccc2)CCC(=O)NC1=O (centres undefined),-0.263% [at 35.3 µM] (inactive),
ClC(Cl)(Cl)Cl,0.584% (inactive),
CCc1ccc(C2CCNCC2)cc1,1.64% [at 35.3 µM] (inactive),
CC(C)C(C)(N)C#N (centres undefined),-9.47% (inactive),
CC(C)(C)C(=O)C(Cl)Cl,-8.94% (inactive),
CN(C)C(=O)Oc1cc(OC(=O)N(C)C)cc(C(O)CNC(C)(C)C)c1 (centres undefined),-3.64% [at 35.3 µM] (inactive),
CCOC(=O)NC(C)(C)Cc1ccc(Cl)cc1,25.7% [at 35.3 µM] (inactive),
C=C(Cl)CSC(=S)N(CC)CC,-0.0727% (inactive),
O=P(O)(O)CN(CP(=O)(O)O)CP(=O)(O)O,,inactive
Cn1c(N)nc2c3cccnc3ccc21,5.71% (inactive),
O=C1C2CC=CCC2C(=O)N1SC(Cl)(Cl)Cl (centres undefined),,inactive and 10.8 µM (active)
CCNc1nc(NCC)nc(SC)n1,-11.7% (inactive),
N[C@@H](Cc1ccc(Oc2cc(I)c(O)c(I)c2)c(I)c1)C(=O)O,-3.38% [at 35.3 µM] (inactive),
Clc1ccc(C(Cl)(Cl)Cl)cn1,11.4% (inactive),
CCNc1nc(Cl)nc(NC(C)(C)C)n1,1.69% (inactive),

SMILES,cytotoxicity increase,Potency
COc1ccc2c(C(=O)c3ccc(Cl)cc3)c(C)n(CC(=O)O)c2c1,-2.94% [at 35.3 µM] (inactive),
CCCOC(=O)c1cncn1C(C)c1ccccc1 (centres undefined),0.644% [at 35.3 µM] (inactive),
CCOC(=O)C(Cl)Cc1cc(-n2nc(C)n(C(F)F)c2=O)c(F)cc1Cl (centres undefined),-3.95% (inactive),
COc1ccc(CN2CCNCC2)c(OC)c1OC,-15.1% [at 35.3 µM] (inactive),
CCOP(=S)(OCC)SCCl,7.97% (inactive),
CC(=O)OCC1=C(C(=O)O)N2C(=O)[C@@H](N)[C@H]2SC1,-2.77% [at 15.8 µM] (inactive),
C=CCc1cc(OC)c2c(c1)OCO2,17.2% (inactive),
CC#Cc1cc(C)nc(Nc2ccccc2)n1,1.16% (inactive),
C=C1CC[C@@]2(O)[C@H]3Cc4ccc(O)c5c4[C@@]2(CCN3CC2CC2)[C@H]1O5,0.308% [at 35.3 µM] (inactive),
CC[C@H](O)C(C[C@H](C)N(C)C)(c1ccccc1)c1ccccc1,39.4% (inactive),
NCC1(CC(=O)O)CCCCC1,-3.66% [at 35.3 µM] (inactive),
[O-][Br+2]([O-])O,-16.8% [at 35.3 µM] (inactive),
NNC(N)=O,-5.91% (inactive),
CNC(=O)O/N=C(/CSC)C(C)(C)C,5.02% (inactive),
CC(Cc1ccccc1)NCCCCl (centres undefined),8.25% [at 35.3 µM] (inactive),
CCCCCCCCSC(=O)Oc1cc(Cl)nnc1-c1ccccc1,-18.9% (inactive),
CC(C)(C)c1cc(O)ccc1O,,inactive
